Source: PubChem BioAssay
This is a sample that favours compounds with a hit; in the whole collection about 19% have one here.
HT1080 IDH1KD tx = HT-1080 IDH1 knockdown cell toxicity (counter line). AID 686971. HT-1080 IDH1 knockdown viability, ATP luminescence, 48 h. Potency, µM (top dose mostly 46.1 µM), for inactives: top-dose activity, negative = toxicity, actives largely listed as cytotoxic. 360,000 compounds, 2% hits;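 note: 0% = DMSO wells and -100% = cell-free medium wells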
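Assay cells: HT-1080 with IDH1 knockdown, 750 per well, RPMI/5% FBS. Exposure: 48 h at 37 °C following 2 h pre-incubation. Read: CellTiter-Glo luminescence; fitted concentration-response, curve class assigned.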
KB-V1 cytotox = kills drug-selected multidrug resistant KB-V1 cells; AID 1347076; 400,000 compounds, 3.4% hits; KB-V1 MDR cells viability, CellTiter-Glo, 72 h; Potency, µM (series often up to 46.1 µM), usual class: cytotoxic; note: nearly all actives have a fitted effect of over 60% in size
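Cytotoxicity via CellTiter-Glo luminescence after 72 h compound exposure at 37 degrees C. Cells: drug-selected KB-V1 line, DMEM phenol-red free plus 10% FBS. Compounds tested at multiple concentrations; normalized data fitted to concentration-effect curves.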
KB-3-1 cytotox = kills parental KB-3-1 adenocarcinoma cells; 400,000 compounds, 1.4% hits; Potency, µM (highest dose often 46.1 µM), most hits filed as cytotoxic; KB-3-1 viability, CellTiter-Glo ATP luminescence, 72 h; note: nearly all actives have a fitted effect of over 60% in size
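Cytotoxicity in the drug-sensitive parental line KB-3-1 was scored as loss of CellTiter-Glo luminescence following 72 h incubation with compound. Values come from curve fitting of normalized concentration-response data.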
DT40 TDP1 CPT = DT40-hTDP1 cell growth loss with CPT; chicken DT40 Tdp1-/-;hTDP1 cells + 20 nM CPT, ATP luminescence, 48 h; Potency, µM (highest dose often 46.2 µM), inactives show at the highest dose activity change, negative = growth inhibition, actives largely listed as inhibitors; 420,000 compounds, 12% hits; AID 686979; note: nearly all actives have a fitted effect of over 55% in size
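Chicken DT40 Tdp1-/- cells stably complemented with human TDP1 were seeded at 400 cells/well in medium containing 20 nM camptothecin, exposed to pin-transferred compounds, and grown at 37 °C for at least 48 hr. Viability was read as ATP luminescence.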
TDP1 cell noCPT = qHTS for Inhibitors of human tyrosyl-DNA phosphodiesterase 1 (TDP1): qHTS in cells in absence of CPT; DT40 Tdp1-/- hTDP1 cells, no CPT, ATP luminescence, 48 h; Potency, µM (series often up to 46.2 µM), inactives show top-dose activity change, negative = growth inhibition, usual class: inhibitors; 420,000 compounds, 15% hits; AID 686978, 2013; note: nearly all actives have a fitted effect of over 55% in size
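No-CPT arm: Tdp1-/-;hTDP1 DT40 cells (400/well) plus compounds, incubated ≥48 hr at 37 °C. Readout CellTiter-Glo luminescence.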
HT1080NT lethal = kills 2HG-producing HT-1080-NT fibrosarcoma cells; HT-1080-NT fibrosarcoma viability, CellTiter-Glo ATP luminescence, 48 h; AID 686970; 360,000 compounds, 1.6% hits; Potency, µM (top dose mostly 46.1 µM), inactives show at the highest dose activity, negative = less viability, actives largely listed as cytotoxic;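 note: NT is the 2HG producing partner of a matched IDH1 knockdown line; 0% = DMSO-treated cells and -100% = media-only wells without cells; nearly all actives have a fitted effect of over 55% in size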
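Fibrosarcoma NT cells, 750 per well in 5% FBS RPMI, were exposed to compound for 48 hours. Viability: CellTiter-Glo luminescence.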
An asterisk follows results filed as active; i = inactive; ? = inconclusive; . = no result given; [ ] = another dose, or the depositor's remark. Calls come from the whole dose curve; as a rule, active = well fitted curve in the direction sought with a large enough effect; inconclusive = small, poorly fitted or top-dose-only effect, or another doubt; inactive = no such curve, though single readings can be large; an effect the other way counts as inactive or inconclusive. Unless noted, % is set by controls: 0 for no effect and ±100 for the full control effect; potency is the fitted concentration of half-maximal effect.

SMILES	HT1080 IDH1KD tx	KB-V1 cytotox	KB-3-1 cytotox	DT40 TDP1 CPT	TDP1 cell noCPT	HT1080NT lethal
CCCCCCCCN1N=N[C@H]2[C@H]1[C@@H]1C[C@H]2N(C(=O)OC(C)(C)C)O1	1%	i	i	?	?	0%
COc1ccc2nc(NC(=O)c3ccccc3O)sc2c1	-28%	i	?	-22%	?	?
CCOC(=O)C1(C)NC(c2cccs2)C2C(=O)N(c3ccc(OC)cc3)C(=O)C21 (centres undefined)	10%	i	i	10µM*	18µM*	15%
N#C/C(=C\c1ccc([N+](=O)[O-])cc1)C(=O)NCCCn1ccnc1	-9%	i	?	?	?	14%
O=C(c1ccco1)N1N=C(c2cccs2)CC1c1ccccc1O (centres undefined)	?	.	.	18µM*	21µM*	-2%
CC(C)c1ccc(-c2nn(-c3ccccc3)cc2C2C(C#N)=C(N)OC3=C2C(=O)CC(C)(C)C3)cc1 (centres undefined)	?	i	?	?	18µM*	?
CC(C)C(NC(=O)CCNC(=O)c1ccc(C(C)(C)C)cc1)c1nc2ccccc2[nH]1 (centres undefined)	-1%	i	?	?	18µM*	0%
Cc1ccc(C(=O)N/N=C(/CC(=O)c2cccs2)C(F)(F)F)cc1	?	?	?	7.3µM*	9.2µM*	26µM*
Cc1ccc(-c2nc3c(c(=O)[nH]c(=O)n3CC(C)C)n2CC(C)C)cc1[N+](=O)[O-]	-9%	?	i	?	29µM*	-26%
CCCCCNCc1ccc(Cl)cc1	3%	i	i	17%	-13%	0%
COC(=O)c1ccccc1NC(=O)C1CCN(c2ncnc3c2nc2n3CCCCC2)CC1	-4%	i	i	21µM*	16µM*	7%
COCCn1c(SCC(=O)Nc2ccc(C(F)(F)F)cc2)nc2c([nH]c3ccccc32)c1=O	.	i	i	?	?	.
CC(C)c1nc2ccc(C(=O)NCCCN3CCN(c4ccc(F)cc4)CC3)cc2o1	.	i	i	?	?	.
COc1ccccc1C(=O)N[C@@H]1c2ccccc2C2(CCN(Cc3cccnc3)CC2)[C@H]1O	.	.	.	6%[9.04 µM]	?	.
Cc1cccc(NC(=S)NNC(=O)c2cccc([N+](=O)[O-])c2)c1	8%	i	i	-15%	-22%	-6%
CCOc1ccc(Br)cc1C1=CC(=O)C[C@H](c2ccc(OC)cc2)C1	5.8µM*	16µM*	5.8µM*	4.6µM*	2.9µM*	?
CC(C)N(Cc1nc(-c2ccccc2)no1)C(=O)COc1ccccc1	2%	i	i	?	?	4%
CCOC(=O)c1c(NC(=O)C(C)N2CCN(C(=O)c3ccco3)CC2)sc2c1CCCC2 (centres undefined)	-27%	?	?	15µM*	16µM*	-17%
Cc1ccc(C)c(Cn2c(=O)n(-c3ccccc3)c(=O)c3c4c(sc32)CCCC4)c1	.	i	i	?	-6%	.
Cc1ccc(C(=O)OC(C(=O)Nc2ccc(Cl)cc2C(F)(F)F)c2ccccc2)cc1 (centres undefined)	?	i	i	?	23µM*	?
O=C(COC(=O)C1CC2CCCC(C1)C2=O)Nc1nc(-c2ccc(F)c(F)c2)cs1 (centres undefined)	6%	i	i	?	?	7%
COC(=O)C1=C(C)Nc2nnnn2C1c1cccnc1 (centres undefined)	0%	i	i	-4%	-28%	-1%
O=C(COC(=O)c1ccc(O)cc1)c1ccc2c(c1)OCCO2	-4%	i	i	-5%	-21%	-5%
CN(C)CCCn1c2c(c(SCC(=O)Nc3ccc4c(c3)OCCO4)nc1=O)CCCC2	1%	i	i	-18%	?	-15%
Cc1ccc(C)c(N2CCN(C(=O)C3CCN(S(=O)(=O)c4ccc5[nH]c(=O)oc5c4)CC3)CC2)c1	.	i	i	23µM*	26µM*	.
SMILES	HT1080 IDH1KD tx	KB-V1 cytotox	KB-3-1 cytotox	DT40 TDP1 CPT	TDP1 cell noCPT	HT1080NT lethal
O=C(c1ccc(Br)cc1)C(CN1CCOCC1)c1ccccc1 (centres undefined)	7.3µM*	?	?	1.3µM*	2.1µM*	10µM*
Cc1cccc2cc(CN(Cc3ccco3)C(c3nnnn3CCc3ccccc3)C(C)C)c(=O)[nH]c12 (centres undefined)	-3%	i	?	?	15µM*	-2%
O=S(=O)(NCC(c1ccco1)N1CCc2ccccc2C1)c1ccc(Br)cc1 (centres undefined)	?	i	i	?	?	?
CCCc1cc(N2CCN(c3ccccc3)CC2)n2cnnc2n1	.	i	?	?	-77%	.
COc1cccc(C(CC(=O)Nc2cccc3ccccc23)NC(=O)c2ccccc2)c1 (centres undefined)	?	5.8µM*	i	?	1%	?
CC(=O)Nc1ccccc1-c1nc(CNC(=O)c2ccc(C)cc2)c(C)o1	.	.	.	-3%[9.04 µM]	?	.
COC(=O)C1=C(C)N(C(C)C)C(=O)C1(NC(=O)c1ccccc1OC)C(F)(F)F (centres undefined)	.	i	i	-22%	-23%	.
